In all, about 5,500 compounds went through this assay and about 2,000 (36%) were called active. Inconclusive results (about 18%) are left out. Cut-off read from the data, not from the text of the source: active = normalized growth mostly below about 0.91 (no sharp cut-off); inconclusive = no clear call, values can overlap the other calls; inactive = mostly above about 0.92. The list shows a part of the results.
Test: chemical genetic growth profiling, strain panel (AID 1159580);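 note: tested at 20 µM; growth read once vehicle control cultures reached saturation at 30 °C; 1 = growth at the plate median or of vehicle wells; lower values mean less growth of the strain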
Conditions: growth OD

Measured: normalized growth

CC(=O)O[C@H]1C[C@H](O[C@H]2[C@@H](O)C[C@H](O[C@H]3[C@@H](O)C[C@H](O[C@H]4CC[C@@]5(C)C(CCC6C5C[C@@H](O)[C@]5(C)[C@@H](C7=CC(=O)OC7)CC[C@]65O)C4)O[C@@H]3C)O[C@@H]2C)O[C@H](C)[C@H]1O[C@@H]1O[C@H](CO)[C@@H](O)[C@H](O)[C@H]1O (stereo not given in full)
inactive: S. cerevisiae deletion strains, locus YJR075W, strain HOC1, stronger effect = lower value 1.02 | S. cerevisiae deletion strains, locus YKL009W, strain mrt4, stronger effect = lower value 1 | S. cerevisiae deletion strains, locus YKL068W, stronger effect = lower value 1 | S. cerevisiae deletion strains, locus YKL085W, strain MDH1 (second series), stronger effect = lower value 1 | S. cerevisiae deletion strains, locus YKL085W, strain MDH1, stronger effect = lower value 1 | S. cerevisiae deletion strains, locus YKL160W, strain elf1, stronger effect = lower value 1.01 | S. cerevisiae deletion strains, locus YKL190W, strain CNB1, stronger effect = lower value 1.01 | S. cerevisiae deletion strains, locus YKR001C, strain vps1, stronger effect = lower value 1.01 | S. cerevisiae deletion strains, locus YKR026C, strain gcn3, stronger effect = lower value 0.982 | S. cerevisiae deletion strains, locus YKR091W, strain srl3, stronger effect = lower value 1 | S. cerevisiae deletion strains, locus YLL001W, strain dnm1, stronger effect = lower value 1 | S. cerevisiae deletion strains, locus YLL026W, stronger effect = lower value 0.999 | S. cerevisiae deletion strains, locus YLL041C, strain sdh2, stronger effect = lower value 1 | S. cerevisiae deletion strains, locus YLR027C, strain aat2, stronger effect = lower value 1 | S. cerevisiae deletion strains, locus YLR039C, strain RIC1, stronger effect = lower value 1.05 | S. cerevisiae deletion strains, locus YLR058C, strain SHM2, stronger effect = lower value 1.02 | S. cerevisiae deletion strains, locus YLR102C, strain apc9, stronger effect = lower value 0.978 | S. cerevisiae deletion strains, locus YLR113W, strain HOG1, stronger effect = lower value 0.977 | S. cerevisiae deletion strains, locus YLR221C, strain rsa3, stronger effect = lower value 1 | S. cerevisiae deletion strains, locus YLR258W, strain gsy2, stronger effect = lower value 0.994 | S. cerevisiae deletion strains, locus YLR262C, strain YPT6 (second series), stronger effect = lower value 0.999 | S. cerevisiae deletion strains, locus YLR262C, strain YPT6, stronger effect = lower value 1.04 | S. cerevisiae deletion strains, locus YLR268W, strain sec22, stronger effect = lower value 1 | S. cerevisiae deletion strains, locus YLR320W, strain mms22, stronger effect = lower value 0.999 | S. cerevisiae deletion strains, locus YLR330W, strain CHS5, stronger effect = lower value 1.01 | S. cerevisiae deletion strains, locus YLR342W, strain FKS1 (second series), stronger effect = lower value 1.02 | S. cerevisiae deletion strains, locus YLR342W, strain FKS1, stronger effect = lower value 1 | S. cerevisiae deletion strains, locus YLR357W, strain rsc2, stronger effect = lower value 0.993 | S. cerevisiae deletion strains, locus YLR370C, strain arc18, stronger effect = lower value 0.994 | S. cerevisiae deletion strains, locus YLR371W, strain rom2, stronger effect = lower value 0.975 | S. cerevisiae deletion strains, locus YLR384C, strain iki3, stronger effect = lower value 0.988 | S. cerevisiae deletion strains, locus YLR418C, strain cdc73, stronger effect = lower value 1.05 | S. cerevisiae deletion strains, locus YML016C, strain PPZ1, stronger effect = lower value 1.01 | S. cerevisiae deletion strains, locus YML032C, strain rad52, stronger effect = lower value 0.991 | S. cerevisiae deletion strains, locus YML120C, strain ndi1, stronger effect = lower value 0.992 | S. cerevisiae deletion strains, locus YML124C, strain tub3, stronger effect = lower value 0.992 | S. cerevisiae deletion strains, locus YMR058W, strain fet3, stronger effect = lower value 1 | S. cerevisiae deletion strains, locus YMR078C, strain ctf18, stronger effect = lower value 0.984 | S. cerevisiae deletion strains, locus YMR125W, strain sto1, stronger effect = lower value 0.979 | S. cerevisiae deletion strains, locus YMR129W, stronger effect = lower value 0.991 | S. cerevisiae deletion strains, locus YMR205C, strain PFK2, stronger effect = lower value 0.974 | S. cerevisiae deletion strains, locus YMR223W, strain ubp8, stronger effect = lower value 0.997 | S. cerevisiae deletion strains, locus YMR231W, strain pep5, stronger effect = lower value 0.989 | S. cerevisiae deletion strains, locus YMR263W, strain SAP30, stronger effect = lower value 1.01 | S. cerevisiae deletion strains, locus YMR307W, strain GAS1, stronger effect = lower value 1.07 | S. cerevisiae deletion strains, locus YNL067W, strain RPL9B, stronger effect = lower value 1 | S. cerevisiae deletion strains, locus YNL071W, strain lat1, stronger effect = lower value 0.999 | S. cerevisiae deletion strains, locus YNL183C, strain NPR1, stronger effect = lower value 0.922 | S. cerevisiae deletion strains, locus YNL209W, strain ssb2, stronger effect = lower value 0.999 | S. cerevisiae deletion strains, locus YNL233W, strain BNI4, stronger effect = lower value 1.01 | S. cerevisiae deletion strains, locus YNL248C, strain rpa49, stronger effect = lower value 0.998 | S. cerevisiae deletion strains, locus YNL250W, strain rad50, stronger effect = lower value 1.01 | S. cerevisiae deletion strains, locus YNL271C, strain bni1, stronger effect = lower value 1.01 | S. cerevisiae deletion strains, locus YNL298W, strain CLA4, stronger effect = lower value 1 | S. cerevisiae deletion strains, locus YNL307C, strain MCK1, stronger effect = lower value 0.991 | S. cerevisiae deletion strains, locus YNL322C, strain KRE1 (second series), stronger effect = lower value 0.993 | S. cerevisiae deletion strains, locus YNL322C, strain KRE1, stronger effect = lower value 1.01 | S. cerevisiae deletion strains, locus YNR049C, strain mso1, stronger effect = lower value 0.992 | S. cerevisiae deletion strains, locus YNR052C, strain pop2, stronger effect = lower value 0.994 | S. cerevisiae deletion strains, locus YOL006C, strain TOP1, stronger effect = lower value 1.03 | S. cerevisiae deletion strains, locus YOL012C, strain htz1 0.846 | S. cerevisiae deletion strains, locus YOL147C, strain pex11, stronger effect = lower value 0.988 | S. cerevisiae deletion strains, locus YOR001W, strain rrp6, stronger effect = lower value 1.01 | S. cerevisiae deletion strains, locus YOR061W, strain CKA2, stronger effect = lower value 1.01 | S. cerevisiae deletion strains, locus YOR069W, strain VPS5, stronger effect = lower value 1.01 | S. cerevisiae deletion strains, locus YOR070C, strain gyp1, stronger effect = lower value 0.999 | S. cerevisiae deletion strains, locus YOR080W, strain dia2, stronger effect = lower value 0.999 | S. cerevisiae deletion strains, locus YOR083W, strain WHI5, stronger effect = lower value 1 | S. cerevisiae deletion strains, locus YOR106W, strain vam3, stronger effect = lower value 1.01 | S. cerevisiae deletion strains, locus YOR136W, strain idh2, stronger effect = lower value 1 | S. cerevisiae deletion strains, locus YOR144C, strain elg1, stronger effect = lower value 1 | S. cerevisiae deletion strains, locus YOR184W, strain ser1, stronger effect = lower value 1.02 | S. cerevisiae deletion strains, locus YOR231W, strain MKK1, stronger effect = lower value 0.983 | S. cerevisiae deletion strains, locus YOR265W, strain rbl2, stronger effect = lower value 1 | S. cerevisiae deletion strains, locus YOR270C, strain vph1, stronger effect = lower value 0.946 | S. cerevisiae deletion strains, locus YOR290C, strain snf2, stronger effect = lower value 1.02 | S. cerevisiae deletion strains, locus YOR316C, strain cot1, stronger effect = lower value 0.982 | S. cerevisiae deletion strains, locus YPL051W, strain arl3, stronger effect = lower value 1 | S. cerevisiae deletion strains, locus YPL055C, strain LGE1, stronger effect = lower value 0.997 | S. cerevisiae deletion strains, locus YPL078C, strain atp4, stronger effect = lower value 1.02 | S. cerevisiae deletion strains, locus YPL106C, strain sse1, stronger effect = lower value 1 | S. cerevisiae deletion strains, locus YPL240C, strain hsp82, stronger effect = lower value 0.999 | S. cerevisiae deletion strains, locus YPL241C, strain CIN2, stronger effect = lower value 1.01 | S. cerevisiae deletion strains, locus YPL256C, strain CLN2, stronger effect = lower value 0.994 | S. cerevisiae deletion strains, locus YPR119W, strain clb2, stronger effect = lower value 0.981 | S. cerevisiae deletion strains, locus YPR141C, strain kar3, stronger effect = lower value 1.01 | S. cerevisiae deletion strains, locus YPR163C, strain tif3, stronger effect = lower value 0.99 | S. cerevisiae deletion strains, locus YPR167C, strain met16, stronger effect = lower value 1.01 | S. cerevisiae deletion strains, strain wtn01, stronger effect = lower value 1.01 | S. cerevisiae strains, strain wild type, stronger effect = lower value 1.01

From PubChem BioAssay AID1159580 (chemical genetic matrix, 2015)
